# From PubChem BioAssay (NCATS)
# Results filed as inconclusive are left out. Some compounds were tested as several samples or in several runs, with calls that do not always agree. Activity calls are given as the source filed them. Unless noted, the call rests on the fitted dose curve.
# Tests used:
# [1] = Cytotoxicity counterscreen for inhibitors of SARS-CoV-2 cell entry (AID 1645845); settings: outcome: dose series up to 57.1 µM unless noted; further: nearly all actives have a fitted effect of over 50% in size; further: potency means the concentration at half of the fitted maximal effect
# How it was run: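 HEK293-ACE2 cells (Expi293F stably expressing human ACE2) seeded overnight, then compound for 1 h plus 48 h at 37C. Viability as ATP content by luminescence; normalized to wells with cells and media-only wells.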
# [2] = Primary qHTS to identify inhibitors of SARS-CoV-2 cell entry (AID 1645846); settings: SARS-CoV-2 pseudovirus cell entry assay, luminescence; activity change, negative = inhibition: at 57.1 µM (top of the series) unless noted; further: nearly all actives have a fitted effect of over 45% in size; further: potency means the concentration at half of the fitted maximal effect
# How it was run: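 HEK293 cells stably expressing human ACE2, pre-treated 1 h with compound, then infected with MLV particles pseudotyped with Wuhan-Hu-1 spike (C-terminal 19-aa truncation). Luciferase luminescence after 48 h at 37 °C, normalised to spike PP and bald PP.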
# [3] = Primary qHTS for inhibitors of nuclear receptor binding SET domain protein 2 (NSD2) in an isogenic RCH-ACV NSD2 p.E1099K mutant (9B) (AID 1645876; active means well fitted curve in the direction sought with a large enough effect; an effect the other way counts as inactive or inconclusive; further: nearly all actives have a fitted effect of over 70% in size; further: potency means the concentration at half of the fitted maximal effect)
# [4] = Primary qHTS for inhibitors of nuclear receptor binding SET domain protein 2 (NSD2) in an RCH-ACV wild type WT cells (2C) (AID 1645877; active means well fitted curve in the direction sought with a large enough effect; an effect the other way counts as inactive or inconclusive; further: nearly all actives have a fitted effect of over 70% in size; further: potency means the concentration at half of the fitted maximal effect)
# [5] = Primary qHTS for Huh7 cytotoxicity: counterscreen for inhibitors of MERS-S pseudotyped particle cell entry (AID 1479147); settings: outcome: dose series up to 57.1 µM unless noted
# [6] = Primary qHTS for Vero E6 cytotoxicity: counterscreen for inhibitors of SARS-S pseudo-typed particle cell entry (AID 1479150); settings: outcome: dose series up to 57.1 µM unless noted
# [7] = VSVG counterscreen qHTS to identify inhibitors of SARS-CoV-2 cell entry (AID 1645847); further: potency means the concentration at half of the fitted maximal effect; nearly all actives have a fitted effect of over 65% in size
# How it was run: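 HEK293-ACE2 cells (Expi293F, human ACE2) pretreated 1 h with compound, then infected with MLV-based VSV-G pseudotyped particles for 48 h at 37 C; luciferase luminescence normalized to VSV-G PP and bald PP wells.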
# [8] = qHTS assay to identify inhibitors of the type 1 interferon - major histocompatibility complex class I in skeletal muscle: Counter screen cell viability and HiBit confirmation (AID 1347412; active means well fitted curve in the direction sought with a large enough effect; an effect the other way counts as inactive or inconclusive; further: potency means the concentration at half of the fitted maximal effect; on activity change, negative = inhibition: on the % scale 0 is the no-effect control and ±100 the full control effect; on all read-outs here: nearly all actives have a fitted effect of over 60% in size); settings: iHSKM muscle cells + IFN-b, HiBiT or CellTiter-Glo, 24 h; for activity change, negative = inhibition: Viability, at 45.9 µM (top of the series); for Potency: HiBiT
# How it was run: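 CRISPR HLA-B*08:01-HiBit immortalized human myoblasts (C25cl48) stimulated with 4 ng/ml IFN-beta and compounds (12-point 1:3, top 46 uM final) for 24 h at 37 C. Duplicate plates read by HiBit lytic luminescence or CellTiter Glo ATP.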
# [9] = qHTS Assay for Lipid Storage Modulators (AID 1519); settings: Drosophila S3 cells, BODIPY lipid droplet/cell ratio, laser cytometry, cells loaded with oleic acid; on activity change, negative = inhibition: on the % scale 0 is the no-effect control and ±100 the full control effect
# How it was run: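 Cells seeded at 5,000 per well were treated with compounds over a concentration series and loaded with oleic acid (400 uM, as added). Lipid droplet fluorescence (488 nm excitation, 500-530 nm channel) was read by laser-scanning cytometry and normalized to 20 uM Triacsin C.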
# [10] = biological target: Glucocorticoid receptor (Homo sapiens) (UniProt P04150); assay: GR-EFC Redistribution (AID 451); settings: CHO-K1 GR-EFC translocation, beta-gal luminescence, 2 h; further: potency means the concentration at half of the fitted maximal effect
# How it was run: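 CHO-K1 cells expressing nuclear EA and GR-ED fragments of b-gal; compounds titrated up to 46 uM final, 2 h at 37 C. GR nuclear translocation read as complemented b-gal luminescence after 1 h RT detection.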
# [11] = biological target: Mitogen-activated protein kinase 10 (Mus musculus) (UniProt Q61831); assay: JNK3 AlphaScreen Assay (AID 530; active means well fitted curve in either direction with a large enough effect, not every such curve was filed as active;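 further: kinase came from lysate of stimulated human HepG2 cells; signal reports phosphorylation of biotinylated GST-cJun 1-79 at Ser73 with 10 µM ATP; on the % scale 0 is the no-effect control and ±100 the full control effect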)
# How it was run: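 Pre-activated (IL-1β/TNFα) JNK3 in HepG2 lysates phosphorylates biotin-GST-cJun(1-79), 10 uM ATP; anti-phospho-cJun(Ser73) AlphaScreen read at room temperature, pH 7.6 Tris buffer. Compounds pre-incubated 15 min as titrations.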
# [12] = biological target: 3',5'-cyclic-AMP phosphodiesterase 4B (Homo sapiens) (UniProt Q07343); assay: qHTS Assay for Inhibitors of PDE-IV (AID 607; active means well fitted activation curve with a large enough effect in the main read-out, with a control signal flat, not every such curve was filed as active; further: % of control where 0% means no effect)
# How it was run: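 Cell-based read-out of cAMP via a modified cyclic nucleotide-gated channel and membrane potential dye (535/590 nm) in HEK293 cells expressing PDE4 endogenously. Compounds tested up to 22.9 uM final; 100 uM RO 20-1724 reference.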
# [13] = Confirmatory qHTS to identify inhibitors of SARS-CoV-2 cell entry (AID 1645844); further: potency means the concentration at half of the fitted maximal effect; nearly all actives have a fitted effect of over 45% in size
# How it was run: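 HEK293-ACE2 cells were pretreated 1 h with compound, then infected with MLV-based pseudoparticles bearing C-terminally truncated Wuhan-Hu-1 spike for 48 h at 37C; luciferase luminescence normalized to spike PP and bald PP wells.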
# Chain of 3',5'-cyclic-AMP phosphodiesterase 4B (Homo sapiens) (Q07343 whole entry, looked up): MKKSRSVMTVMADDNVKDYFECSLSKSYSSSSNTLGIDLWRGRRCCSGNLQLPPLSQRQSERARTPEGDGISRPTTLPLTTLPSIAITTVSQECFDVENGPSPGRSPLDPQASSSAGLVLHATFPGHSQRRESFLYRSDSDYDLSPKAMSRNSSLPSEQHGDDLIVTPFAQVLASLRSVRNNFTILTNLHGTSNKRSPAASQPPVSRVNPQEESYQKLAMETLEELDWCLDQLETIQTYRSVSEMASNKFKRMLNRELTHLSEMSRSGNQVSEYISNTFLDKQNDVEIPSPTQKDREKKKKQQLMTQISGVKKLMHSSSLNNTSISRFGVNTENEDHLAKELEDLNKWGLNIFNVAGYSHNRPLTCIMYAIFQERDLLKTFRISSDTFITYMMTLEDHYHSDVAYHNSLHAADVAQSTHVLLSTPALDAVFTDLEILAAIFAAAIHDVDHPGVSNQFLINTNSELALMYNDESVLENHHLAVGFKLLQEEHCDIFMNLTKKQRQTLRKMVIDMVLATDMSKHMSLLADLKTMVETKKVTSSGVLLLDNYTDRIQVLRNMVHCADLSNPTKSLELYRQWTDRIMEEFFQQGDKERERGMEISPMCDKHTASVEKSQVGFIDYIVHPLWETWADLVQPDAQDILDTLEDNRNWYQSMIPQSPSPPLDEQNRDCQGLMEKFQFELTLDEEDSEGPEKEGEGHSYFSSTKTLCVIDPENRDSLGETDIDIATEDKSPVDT
# Chain of Glucocorticoid receptor (Homo sapiens) (P04150 whole entry, looked up, the tested form may be a part): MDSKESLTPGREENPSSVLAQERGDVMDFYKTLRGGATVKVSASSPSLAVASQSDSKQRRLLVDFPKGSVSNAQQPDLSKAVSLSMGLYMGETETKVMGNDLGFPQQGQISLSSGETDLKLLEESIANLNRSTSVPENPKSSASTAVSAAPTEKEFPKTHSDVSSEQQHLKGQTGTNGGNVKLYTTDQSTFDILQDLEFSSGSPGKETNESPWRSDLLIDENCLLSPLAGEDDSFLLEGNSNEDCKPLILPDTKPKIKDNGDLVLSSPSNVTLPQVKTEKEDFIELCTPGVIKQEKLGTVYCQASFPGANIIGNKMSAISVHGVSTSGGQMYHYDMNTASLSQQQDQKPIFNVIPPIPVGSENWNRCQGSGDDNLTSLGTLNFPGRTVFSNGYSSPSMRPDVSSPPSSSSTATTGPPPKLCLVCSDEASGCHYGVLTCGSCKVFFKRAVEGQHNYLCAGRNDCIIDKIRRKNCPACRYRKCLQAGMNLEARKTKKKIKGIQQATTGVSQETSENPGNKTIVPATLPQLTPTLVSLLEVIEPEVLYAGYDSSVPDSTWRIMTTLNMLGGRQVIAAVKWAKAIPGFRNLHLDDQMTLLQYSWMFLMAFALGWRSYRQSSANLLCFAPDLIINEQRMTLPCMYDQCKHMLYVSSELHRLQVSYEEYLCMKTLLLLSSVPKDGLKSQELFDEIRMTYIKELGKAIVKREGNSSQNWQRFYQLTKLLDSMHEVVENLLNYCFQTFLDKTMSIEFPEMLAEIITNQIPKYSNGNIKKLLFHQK
compound,measurement,setting,value
Cn1c(/C=C/CO)c(CO)c2c1C(=O)C=C(N1CC1)C2=O,Potency,[1],inactive
same,Potency,[2],inactive
same,Potency,[3],inactive
same,Potency,[4],inactive
C=C[C@H]1CN2CCC1C[C@@H]2[C@@H](O)c1ccnc2ccccc12 (stereo partly specified),Potency,[1],inactive
same,"activity change, negative = inhibition",[2],-29.6%
same,Potency,[3],inactive
same,Potency,[4],inactive
C=C(C)[C@@H]1CCC(C)=C[C@H]1c1c(O)cc(CCCCC)cc1O,Potency,[5],inactive
same,Potency,[6],inactive
same,Potency,[1],inactive
same,Potency,[7],24.1 µM (active)
same,Potency,[3],18.6 µM (active)
same,Potency,[4],20.9 µM (active)
same,"activity change, negative = inhibition",[8],5.14% (inactive)
CC1(C)CC[C@]2(NC(=O)C(C)(F)F)CC[C@]3(C)[C@H](C(=O)C=C4[C@@]5(C)C=C(C#N)C(=O)C(C)(C)[C@@H]5CC[C@]43C)[C@@H]2C1,Potency,[2],1 µM (active)
same,Potency,[4],7.42 µM (active)
same,Potency,[8],1.57 µM (active)
CC(N[C@H]1C[C@@H]1c1ccccc1)c1ccc2c(c1)OCCO2 (stereo partly specified),Potency,[1],inactive
same,"activity change, negative = inhibition",[2],-4.37%
same,Potency,[3],inactive
same,Potency,[4],inactive
COC(=O)[C@]12CCC(C)(C)C[C@H]1[C@H]1C(=O)C=C3[C@@]4(C)C=C(C#N)C(=O)C(C)(C)[C@@H]4CC[C@@]3(C)[C@]1(C)CC2,Potency,[1],2.82 µM (active)
same,Potency,[2],1 µM (active)
same,Potency,[4],5.9 µM (active)
same,Potency,[8],1.57 µM (active)
O=C1CC(c2ccc(O)cc2)Oc2cc(O)cc(O)c21 (stereo unspecified),"activity change, negative = inhibition",[9]; at 57.5 µM (top of the series),9.01% (inactive)
same,max response,[9]; measured here: cell count channel max response,-5.6%
same,max response,[9]; measured here: lipid channel max response,4.14%
C[C@@H](C1CC[C@@]2(O)C3=CC(=O)[C@@H]4C[C@@H](O)[C@@H](O)C[C@]4(C)[C@H]3CC[C@]12C)[C@H](O)CCC(C)(C)O (stereo partly specified),Potency,[1],inactive
same,"activity change, negative = inhibition",[2],-30.2%
same,Potency,[3],inactive
same,Potency,[4],inactive
O=C(CBr)N1CC([N+](=O)[O-])([N+](=O)[O-])C1,Potency,[1],inactive
same,"activity change, negative = inhibition",[2],-11.3% [at 114 µM]
CC(C)(O)/C=C\C(=O)[C@](C)(O)[C@H]1[C@H](O)C[C@]2(C)[C@@H]3CC=C4[C@@H](C=C(O)C(=O)C4(C)C)[C@]3(C)C(=O)C[C@@]12C,Potency,[10],> 9.22 µM (inactive)
same,"activity change, negative = inhibition",[11],2.97% [at 11.4 µM] (inactive)
same,Potency,[12],inactive
same,Potency,[2],0.794 µM (active)
same,Potency,[3],0.0525 µM (active)
same,Potency,[4],0.0468 µM (active)
same,Potency,[8],6.25 µM (active)
same,"activity change, negative = inhibition",[8],186% (inactive)
Cn1c(COP(=O)(NCCBr)NCCBr)cnc1[N+](=O)[O-],Potency,[1],inactive
same,"activity change, negative = inhibition",[2],-15%
same,Potency,[4],18.6 µM (active)
Cc1c(N)nc([C@H](CC(N)=O)NC[C@@H](N)C(N)=O)nc1C(=O)N[C@H](C(=O)N[C@@H](C)[C@H](O)[C@@H](C)C(=O)N[C@@H](C(=O)NCCc1nc(-c2nc(C(=O)NCCC[S+](C)C)cs2)cs1)[C@@H](C)O)C(O[C@H]1O[C@H](CO)[C@H](O)[C@@H](O)[C@H]1O[C@H]1O[C@H](CO)[C@@H](O)[C@H](OC(N)=O)[C@@H]1O)c1cnc[nH]1 (stereo partly specified),Potency,[5],inactive
same,Potency,[6],inactive
same,Potency,[13],0.0341 µM (active)
same,Potency,[1],inactive
same,Potency,[2],1.12 µM (active)
same,"activity change, negative = inhibition",[2],-97.2%
same,Potency,[7],0.0341 µM (active)
same,Potency,[3],inactive
CC(C)[C@]12O[C@H]1[C@@H]1O[C@@]13[C@@]1(C)CCC4=C(COC4=O)[C@@H]1C[C@@H]1O[C@@]13C2=O,Potency,[1],inactive
same,"activity change, negative = inhibition",[2],-93.1%
same,Potency,[7],0.341 µM (active)
same,Potency,[3],0.0372 µM (active)
same,Potency,[4],0.0332 µM (active)
same,Potency,[8],0.0497 µM (active)
same,"activity change, negative = inhibition",[8],4.52% (inactive)
